{"source": "PubChem BioAssay AID2521", "about": "(Sanford-Burnham Center for Chemical Genomics, 2010)", "note": "In all, about 330,000 compounds went through this assay and about 1,100 (0.33%) were called active. The full list was thinned out, with actives kept by preference. Values without a mark were called inactive.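 How the source made its calls: active means inhibition above about 40% at 20 µM (limit read from the data); inactive means the rest.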"}
{"biological_target": "Apelin receptor (Homo sapiens) (UniProt P35414)", "sequence (P35414 whole entry, looked up)": "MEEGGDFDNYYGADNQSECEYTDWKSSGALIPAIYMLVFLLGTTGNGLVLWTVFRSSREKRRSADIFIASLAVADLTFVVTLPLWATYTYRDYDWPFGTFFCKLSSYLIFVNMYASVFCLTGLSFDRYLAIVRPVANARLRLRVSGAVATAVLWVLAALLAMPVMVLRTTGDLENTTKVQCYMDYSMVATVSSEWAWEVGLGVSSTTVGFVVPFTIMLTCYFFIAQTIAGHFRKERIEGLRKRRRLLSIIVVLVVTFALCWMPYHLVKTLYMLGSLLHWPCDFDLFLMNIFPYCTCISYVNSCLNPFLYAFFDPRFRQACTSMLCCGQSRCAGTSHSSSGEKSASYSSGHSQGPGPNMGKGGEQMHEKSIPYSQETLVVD", "assay": "blockade of apelin-induced APJ beta-arrestin recruitment – CHO-K1 cells, beta-arrestin complementation, luminescence, primary screen (AID 2521);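 further: cells challenged with 10 nM apelin-13 agonist together with compound; plate controls were apelin-13 plus DMSO wells for no effect and DMSO wells lacking apelin-13 for full effect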", "details": "at 20 µM, active compounds read high"}
{"compound": "O=C(CCl)NNc1cccc(Cl)n1", "inhibition": "47.2% (active)"}
{"compound": "CC(=O)C1=C(O)C(=O)N(c2ccc(Br)cc2)C1c1ccc([N+](=O)[O-])cc1", "note": "(stereo unspecified)", "inhibition": "18.2%"}
{"compound": "CCCCC(=O)Nc1c2c(nn1-c1ccc([N+](=O)[O-])cc1)CS(=O)(=O)C2", "inhibition": "9.67%"}
{"compound": "CCc1c(C)sc(NC(=O)c2cccs2)c1C(N)=O", "inhibition": "1.68%"}
{"compound": "COc1cccc(NC(=O)C(=O)c2cn(CC(=O)N3CCOCC3)c3ccccc23)c1", "inhibition": "-7%"}
{"compound": "Cc1nc(CN2CCN(C(=O)CCc3nnc(Cc4c[nH]c5ccccc45)o3)CC2)cs1", "inhibition": "21.1%"}
{"compound": "CCOC(=O)C1=C(NC(=S)NC(=O)c2ccccc2)c2ccccc2CC1(C)C", "inhibition": "-12.1%"}
{"compound": "Cc1cc(/C=N/Nc2ccc([N+](=O)[O-])cn2)c(C)n1-c1cccc(C(=O)O)c1", "inhibition": "42.4% (active)"}
{"compound": "CCN(CC)CCCSc1nc2ccccc2s1", "inhibition": "5.23%"}
{"compound": "COc1ccc(/C(C)=N\\NC(=O)c2ccc(-c3ccccc3)cc2)c(F)c1", "inhibition": "8.03%"}
{"compound": "O=[N+]([O-])c1ccc(N(CCO)Cc2ccccc2)c([N+](=O)[O-])c1", "inhibition": "-2.49%"}
{"compound": "Cc1cc2c(c(=O)n1C)C(C(C)C)C(C#N)=C(N)O2", "note": "(stereo unspecified)", "inhibition": "-2.07%"}
{"compound": "CC(C)NC(=O)C(c1ccc(F)cc1)N(C(=O)CCC(=O)Nc1ccccn1)c1ccccc1F", "note": "(stereo unspecified)", "inhibition": "21.5%"}
{"compound": "O=C1C=C(c2ccccc2)CCC1", "inhibition": "14.7%"}
{"compound": "O=[N+]([O-])C(=c1ccc2c(c1)N1C3=C(CCCC3)CC3CCCCC31N=2)[N+](=O)[O-]", "note": "(stereo unspecified)", "inhibition": "-3.42%"}
{"compound": "C=CCn1c(C(C)NC(=O)CC)nc2ccccc21", "note": "(stereo unspecified)", "inhibition": "8.11%"}
{"compound": "COc1ccc(N2CCN(C(=O)CCSCc3ccccc3F)CC2)cc1", "inhibition": "-13.7%"}
{"compound": "CCC1Nc2ncnc(N3CCN(c4ccccc4)CC3)c2N(Cc2ccc(Cl)cc2)C1=O", "note": "(stereo unspecified)", "inhibition": "85.9% (active)"}
{"compound": "COc1cccc(C(=O)N/N=C(\\C)c2cccc(NC(=O)c3ccc(F)cc3)c2)c1OC", "inhibition": "-21.2%"}
{"compound": "Cn1cnc2c1c(=O)n(Cc1c(Cl)cccc1Cl)c(=O)n2C", "inhibition": "-5.54%"}
{"compound": "Cc1cc(C=O)c(C)n1-c1ccc(NC2CCCCC2)c([N+](=O)[O-])c1", "inhibition": "11.5%"}
{"compound": "Cc1cc(/C=N/NC(=O)CC2(C)OCCO2)c(C)n1-c1ccc(Cl)c(Cl)c1", "inhibition": "-22.8%"}
{"compound": "CCc1nc2cccnc2n1-c1ccc(C(=O)O)cc1", "inhibition": "1.09%"}
{"compound": "Cc1ccc(CC(=O)Nc2cccc(C#N)c2)cc1", "inhibition": "7.58%"}
{"compound": "O=C(/C=C/c1cccs1)NCc1cccnc1", "inhibition": "-1.62%"}
{"compound": "COc1ccc(N2CC(NS(=O)(=O)c3ccc4ccccc4c3)CC2=O)cc1", "note": "(stereo unspecified)", "inhibition": "1.28%"}
{"compound": "C=CCOc1ccc(/C=C/C(=O)OCC(=O)NC2CCCCCC2)cc1", "inhibition": "-9.63%"}
{"compound": "COCC(C)OC(=O)c1c(N)n(CCCN2CCOCC2)c2nc3ccccc3nc12", "note": "(stereo unspecified)", "inhibition": "10.9%"}
{"compound": "NS(=O)(=O)c1ccc(CCNS(=O)(=O)c2cccc3cccnc23)cc1", "inhibition": "-8.92%"}
{"compound": "COc1ccc(C(=O)NCC(=O)N/N=C/c2ccc([N+](=O)[O-])o2)cc1OC", "inhibition": "-1.61%"}
{"compound": "Cc1cccc(-n2c(O)c(C=Nc3ccccc3N)c(=O)[nH]c2=O)c1", "inhibition": "55.5% (active)"}
{"compound": "O=C(CC1SC(=Nc2ccccc2)N(Cc2ccccn2)C1=O)Nc1cccc(Cl)c1", "note": "(stereo unspecified)", "inhibition": "0.604%"}
{"compound": "O=c1ccc2c(-c3ccccc3S(=O)(=O)O)c3ccc(O)c(O)c3oc-2c1O", "inhibition": "49.3% (active)"}
{"compound": "O=C1C(Cc2ccc(O)cc2)NC(=S)N1Cc1ccccc1", "note": "(stereo unspecified)", "inhibition": "7.09%"}
{"compound": "O=C(c1ccccc1Cl)N(Cc1ccccc1F)N1C(=O)CCCC1=O", "inhibition": "-12.8%"}
{"compound": "Cn1c(=O)c2c(-c3cccc(Br)c3)c(C#N)c(N)nc2n(C)c1=O", "inhibition": "-4.62%"}
{"compound": "Cc1ccc(NC(=O)C2CC2c2ccccc2)cc1", "note": "(stereo unspecified)", "inhibition": "0.756%"}
{"compound": "CC(=O)/C(=N\\Nc1ccc(Cl)cc1Cl)Sc1cccc2cccnc12", "inhibition": "50.3% (active)"}
{"compound": "CCOC(=O)c1c(/N=C/C2C(=O)CC(C)(C)CC2=O)sc(C)c1C", "inhibition": "3.91%"}
{"compound": "COC(=O)c1sccc1NC(=S)Nc1ccc(C)cc1", "inhibition": "-10.8%"}
{"compound": "CCOc1ccc(S(=O)(=O)Nc2ccc(S(=O)(=O)Nc3cc(OC)ccc3OC)cc2)cc1", "inhibition": "15.7%"}
{"compound": "CCNC(=S)N(CCN(CC)CC)Cc1cc2cc3c(cc2[nH]c1=O)OCO3", "inhibition": "12.3%"}
{"compound": "CCOC(=O)c1cnc(Nc2nc3ccccc3o2)nc1CSC(=S)N1CCCCC1", "inhibition": "44.1% (active)"}
{"compound": "COc1cccc(CC2(CO)CCN(Cc3cnc(-c4cccc(C)c4)nc3)CC2)c1", "inhibition": "-17.4%"}
{"compound": "O=C(c1ccccc1F)N(Cc1ccccc1)Cc1ccccc1", "inhibition": "-6.53%"}
{"compound": "COC(=O)Cc1ccc(OC(=O)C2CCN(S(=O)(=O)c3ccc(OC)c(OC)c3)CC2)cc1", "inhibition": "11.3%"}
{"compound": "O=C(NCCS(=O)(=O)NCc1ccc(Cl)cc1)c1ccccc1", "inhibition": "-4.12%"}
{"compound": "O=C(O)CC1S/C(=N\\N=C/c2ccccc2O)N(c2ccc(O)cc2)C1=O", "note": "(stereo unspecified)", "inhibition": "-8.74%"}
{"compound": "CCOC(=O)N/N=C/c1cccnc1", "inhibition": "11.3%"}
{"compound": "COC(=O)c1nc2n(n1)C(c1ccc([N+](=O)[O-])cc1)C(C(=O)Nc1ccc(Cl)cc1)=C(C)N2", "note": "(stereo unspecified)", "inhibition": "2.59%"}
{"compound": "Brc1cc(Br)c(Oc2cc(Br)c(Br)cc2Br)cc1Br", "inhibition": "11.9%"}
{"compound": "Cc1c(NC(=O)CSc2cccc3cccnc23)c(=O)n(-c2ccccc2)n1C", "inhibition": "21.8%"}
{"compound": "COc1ccc(-c2csc(Cc3nc(O)cs3)n2)cc1", "inhibition": "66.3% (active)"}
{"compound": "CC(C)(C)c1ccc(NC(=O)COC(=O)CCc2nc3ccccc3c(=O)[nH]2)cc1", "inhibition": "9.52%"}
{"compound": "COc1ccc(CCC(=O)c2ccc(OC)cc2)cc1", "inhibition": "-11.9%"}
{"compound": "CCOC(=O)CCNC(=O)N1CCCC(C(=O)c2ccccc2SC)C1", "note": "(stereo unspecified)", "inhibition": "-13.5%"}
{"compound": "C=CCn1c(N)c(C(=O)OCC(C)C)c2nc3ccccc3nc21", "inhibition": "74.2% (active)"}
{"compound": "O=C(COC(=O)CCc1nc2ccccc2c(=O)[nH]1)Nc1ccc(N2CCOCC2)cc1", "inhibition": "5.92%"}
{"compound": "CCCc1nc2c(C)cc(-c3nc4ccccc4n3C)cc2n1Cc1ccc(-c2ccccc2C(=O)O)cc1", "inhibition": "9.96%"}
{"compound": "Cc1ccc(C)c2[nH]c(=O)c(CN(Cc3cccnc3)C(=S)NCc3ccco3)cc12", "inhibition": "5.44%"}
{"compound": "COC(=O)c1ccc(NCC(=O)N2CCCCCC2)cc1", "inhibition": "-5.46%"}
{"compound": "O=C(NNc1cc(Cl)ccc1Cl)c1cccnc1Cl", "inhibition": "-13.7%"}
{"compound": "COc1ccc(N2CCN(C(=O)CNS(=O)(=O)c3ccc(C)c(C)c3)CC2)cc1", "inhibition": "3.43%"}
{"compound": "CC(OC(=O)CN1C(=O)c2ccccc2C1=O)C(=O)c1ccccc1", "note": "(stereo unspecified)", "inhibition": "23%"}
{"compound": "O=C(O)C1CCCN(CCC=C(c2ccccc2)c2ccccc2)C1", "note": "(stereo unspecified)", "inhibition": "6.7%"}
{"compound": "CCC(=O)c1ccc(OC(=O)/C=C/c2cc(OC)c(OC)c(OC)c2)cc1", "inhibition": "20.9%"}
{"compound": "Cc1csc(NC(=O)CSc2nnc(-c3cccnc3)o2)n1", "inhibition": "14.2%"}
{"compound": "Cc1ccc(C(=O)COC(=O)c2cccc(N3C(=O)c4c(C)nc5ccccc5c4C3=O)c2)cc1C", "inhibition": "-8.71%"}
{"compound": "Cc1nonc1OCCn1nnnc1N", "inhibition": "-11.5%"}
{"compound": "Clc1ccc(Cn2ncc3c(NCc4cccnc4)ncnc32)cc1", "inhibition": "-0.393%"}
{"compound": "Cc1ccc(NC(=S)N(CCCN2CCCC2)Cc2cccn2Cc2ccc(Cl)cc2)cc1", "inhibition": "-11.3%"}
{"compound": "CN(CC(=O)Nc1ccc(F)c(F)c1F)C(=O)C1CC(=O)N(C2CCCC2)C1", "note": "(stereo unspecified)", "inhibition": "19.9%"}
{"compound": "Cc1ccc(OCCCC(=O)Nc2ccc(N3CCOCC3)cc2)cc1", "inhibition": "11.8%"}
{"compound": "O=C(c1ccc(Cl)s1)N(Cc1nnc(-c2ccccc2Cl)o1)C1CC1", "inhibition": "-57.5%"}
{"compound": "Cc1ccc(/C=N/NC(=S)Nc2cccc(S(=O)(=O)N(C)C)c2)o1", "inhibition": "-8.56%"}
{"compound": "COc1cc2ccccc2cc1C(=O)Nc1nc(C)c(C(C)=O)s1", "inhibition": "1.17%"}
{"compound": "O=C1Oc2ccccc2C(=O)/C1=C/c1ccccc1O", "inhibition": "3.82%"}
{"compound": "S=C(NNC(=S)NC1CC2CCC1C2)NC1CC2C=CC1C2", "note": "(stereo unspecified)", "inhibition": "40.2% (active)"}
{"compound": "Cc1cccc(N(C(=O)c2ccc(CN3CCOCC3)o2)C(C(=O)NC2CCCCC2)c2ccc(F)cc2)c1", "note": "(stereo unspecified)", "inhibition": "0.911%"}
{"compound": "COc1cc(/C=C2/SC(=S)N(Cc3ccccc3)C2=O)cc(OC)c1O", "inhibition": "44.9% (active)"}
{"compound": "Cc1cccc(NC(=O)c2sc3nc(N4CCOCC4)c4c(c3c2N)CCCC4)c1", "inhibition": "0.268%"}
{"compound": "Cc1cnc(NC(=O)c2ccccn2)s1", "inhibition": "9.6%"}
{"compound": "O=C(NC(=S)Nc1ccc(Cl)c(C(=O)O)c1)c1cncc(Br)c1", "inhibition": "35.2%"}
{"compound": "O=C(CN1C(=O)NC2(CCCC2)C1=O)Nc1ccc(F)c(F)c1F", "inhibition": "8.35%"}
{"compound": "CC(C)OC(=O)CN1C(=O)C(=O)c2ccccc21", "inhibition": "103% (active)"}
{"compound": "CCOc1ccc(NS(=O)(=O)c2ccc(Cl)c(C(=O)N(C)Cc3cccnc3)c2)cc1", "inhibition": "6.06%"}
{"compound": "Cc1cccc2cc3c(N)c(C(=O)N4CCCc5ccccc54)sc3nc12", "inhibition": "95.8% (active)"}
{"compound": "COc1ccc(-n2nc(C(=O)NCC(=O)N3CCC(C(N)=O)CC3)c3ccccc3c2=O)cc1OC", "inhibition": "-0.314%"}
{"compound": "COc1cc(Nc2nc3ccc(Cl)cc3n3cnnc23)cc(OC)c1OC", "inhibition": "-3.66%"}
{"compound": "COc1ccccc1NC(=O)c1c(Br)cnn1C", "inhibition": "-0.0339%"}
{"compound": "COc1cc(NS(=O)(=O)c2ccc3ccccc3c2)c2ncccc2c1", "inhibition": "65.3% (active)"}
{"compound": "CN1/C(=c2/s/c(=C3/C(=O)N(c4ccccc4)NC3=Nc3ccccc3)n(C)c2=O)C(C)(C)c2ccccc21", "inhibition": "40.6% (active)"}
{"compound": "CSCCC(NC(=O)COc1ccccc1)C(=O)OCCOc1ccc(F)cc1", "note": "(stereo unspecified)", "inhibition": "4.85%"}
{"compound": "Oc1ccc(N=Nc2nccs2)c(O)c1", "inhibition": "47.6% (active)"}
{"compound": "CC(C)(C)c1cc(C(=O)NN)n(Cc2ccc(Cl)cc2Cl)n1", "inhibition": "-15%"}
{"compound": "O=C(NCCCc1ccccc1)C1CCC(=O)N(CCc2ccc(Cl)cc2)C1", "note": "(stereo unspecified)", "inhibition": "4.1%"}
